# Assay outcomes as filed in PubChem.
# In the library only some 2.3% were active in any assay of this set; here they are far more common.
# Mcl1 Bid PPI: Mcl-1/Bid binding inhibitors, primary screen, biochemical, TR-FRET, 1536-well; Induced myeloid leukemia cell differentiation protein Mcl-1 (Homo sapiens), Q07820; TR-FRET Mcl-1/Bid-Dy647 peptide binding; inhibition, % at 21.7 µM; 220,000 tested, 0.97% active;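 active means compounds that cut the binding signal by more than half at the single screening dose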;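 further: His-tagged Mcl-1 with europium anti-His antibody binding Bid BH3 peptide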
# Target sequence (Q07820 whole entry, looked up): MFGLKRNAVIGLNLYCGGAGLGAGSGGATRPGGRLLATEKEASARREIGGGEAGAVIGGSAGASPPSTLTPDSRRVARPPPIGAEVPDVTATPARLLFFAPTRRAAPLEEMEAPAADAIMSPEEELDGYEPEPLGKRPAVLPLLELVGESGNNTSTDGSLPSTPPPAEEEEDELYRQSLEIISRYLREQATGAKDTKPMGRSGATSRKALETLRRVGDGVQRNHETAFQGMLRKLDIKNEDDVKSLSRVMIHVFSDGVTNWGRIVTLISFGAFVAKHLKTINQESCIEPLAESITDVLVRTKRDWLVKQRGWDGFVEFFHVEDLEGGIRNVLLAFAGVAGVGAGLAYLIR
# Mcl-1 Bim block: inhibitors of Bim peptide binding to Mcl-1, primary screen, biochemical, bead-based flow cytometry, multiplex | Induced myeloid leukemia cell differentiation protein Mcl-1 (Homo sapiens), Q07820 | inhibition, % at 10 µM | Bim peptide-Mcl-1 binding | AID 1009, 2008 | 190,000 tested, 0.1% active; in the data active means inhibition above about 40%
# MCL1-BIM inh: inhibitors of MCL1 binding to BIM-BH3, primary screen, biochemical, fluorescence polarization | GST-MCL1 / FITC-Bim-BH3 fluorescence polarization | inhibition, % at 10.9 µM | 320,000 tested, 0.68% active;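 active means inhibition above the mean inhibition of all tested compounds plus 3 SD, set per campaign, cut at about 40% in these data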;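 further: higher means more loss of mP so more displacement of Bim peptide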
# GLD-1 RNA inh: GLD-1/TGE RNA complex disruptors, primary screen, biochemical, fluorescence polarization | inhibition, % at 5.96 µM | 320,000 tested, 0.44% active | Female germline-specific tumor suppressor gld-1 (Caenorhabditis elegans), Q17339 | purified GLD-1 + fluorescein TGE RNA;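 active means percent inhibition above a per-plate cutoff, the plate mean of test compounds plus 3 SD, cut at about 30% in these data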
# Bcl-xL primary: inhibitors of human Bcl-xL, primary screen, biochemical, fluorescence polarization, HTS; Bcl-2-like protein 1 (Homo sapiens), Q07817; GST-Bcl-xL / FITC-Bim BH3 peptide fluorescence polarization; inhibition, % at 10.9 µM; 320,000 tested, 0.7% active; AID 2129, 2009;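 active means inhibition above the mean of all tested compounds plus 3 SD, cutoff set per campaign, cut at about 30% in these data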;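 further: inhibitors lower millipolarization by displacing the labeled peptide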
# Target sequence (Q07817 whole entry, looked up): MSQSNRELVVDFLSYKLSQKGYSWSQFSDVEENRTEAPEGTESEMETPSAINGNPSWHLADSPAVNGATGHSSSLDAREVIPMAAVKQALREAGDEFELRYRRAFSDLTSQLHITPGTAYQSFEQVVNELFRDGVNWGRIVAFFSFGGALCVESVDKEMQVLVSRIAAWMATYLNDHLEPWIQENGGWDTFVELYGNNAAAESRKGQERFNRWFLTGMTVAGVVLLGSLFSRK
# Mcl1-Noxa inh: Mcl-1/Noxa binding inhibitors, primary screen, biochemical, TR-FRET, 1536-well; Induced myeloid leukemia cell differentiation protein Mcl-1 (Homo sapiens), Q07820; TR-FRET Mcl-1/Noxa peptide binding, 2 h; inhibition, % at 21.7 µM; 220,000 tested, 1.5% active; AID 1022, 2008;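 active means compounds that cut the protein-peptide binding signal by more than 50% relative to plate controls in a single-dose test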;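 further: His-tagged Mcl-1 with rhodamine Noxa BH3 peptide and terbium anti-His antibody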
# A number is an active result; - = inactive; . = no result shown; ! = a repeat was not active.
SMILES,Mcl1 Bid PPI,Mcl-1 Bim block,MCL1-BIM inh,GLD-1 RNA inh,Bcl-xL primary,Mcl1-Noxa inh
CC(OC(=O)CCN=C1NS(=O)(=O)c2ccccc21)C(=O)Nc1ccc(F)c(F)c1F (stereo not drawn),.,.,-,-,-,.
Cc1ccc(-c2ccc(OC(=O)c3ccc(=O)[nH]c3)c(C)c2)cc1,.,.,-,-,-,.
Cc1ccc(C2C(C(=O)c3cc4ccccc4o3)=C(O)C(=O)N2CCN2CCOCC2)cc1 (stereo not drawn),.,.,-,-,-,.
O=C(CCN1C(=O)C2C3C=CC(C3)C2C1=O)NCCN1CCCc2ccccc21 (stereo not drawn),-,-,-,-,34.0,-
Cc1ccc(/C=C/C(=O)Nc2ccc(N(C)C)cc2)o1,-,-,-,-,-,95
Cc1cc(C(=O)N/N=C/c2ccco2)n[nH]1,-,-,-,-,-,-
CCOC(=O)N1CCC(NC(=O)C2CCN(S(=O)(=O)c3c(C)noc3C)CC2)CC1,55,-,-,-,-,-
CCOc1ccc2sc(NS(=O)(=O)c3ccc(OC)c(OC)c3)nc2c1,-,-,-,-,64,-
O=C1c2ccccc2-c2onc3ccc(N4CCCC4)c1c23,-,-,.,.,.,-
c1ccc2[nH]c(-c3ccncc3)nc2c1,-,-,-,-,-,-
O=[N+]([O-])c1cc(Cl)cc(/C=N/Nc2nc3ccccc3s2)c1O,-,-,-,-,-,67
O=C(O)CCCC(=O)Nc1cccc(C(=O)Nc2ccccc2C(=O)O)c1,82,-,-,-,-,-
CCN1CCc2c(sc(NC(=O)c3ccc(S(=O)(=O)N(CC)c4ccccc4)cc3)c2C(N)=O)C1,.,.,-,-,-,.
CC(=O)c1c(C)c(C)c2n1CCn1c(C)ccc1-2,-,.,-,-,35.7,-
N#Cc1c(-c2ccco2)cc(-c2ccc(F)cc2)nc1N,-,-,-,-,-,65.3
Nc1sc2c(c1C(=O)NC1CCS(=O)(=O)C1)CCC2 (stereo not drawn),-,-,-,-,31.5,-
CN1CCN(c2ccccc2NC(=O)c2ccc(-c3ccc(Cl)cc3Cl)o2)CC1,-,-,-,-,-,64.6
O=C(CS(=O)(=O)c1ccccc1)Nc1nnc(Cc2ccccc2)s1,.,.,-,-,-,.
O=C(CC1Nc2ccccc2NC1=O)NCCc1ccccc1 (stereo not drawn),-,-,-,-,-,-
Cc1nnc(SCC(=O)N(CCC#N)c2ccc3c(c2)OCCO3)s1,.,.,-,-,-,.
Cc1cc2ccccn2c1C(=O)c1ccc(N/N=C/c2ccc(C(=O)O)cc2)c([N+](=O)[O-])c1,72.9,.,.,.,.,92.6
CN(C)/C=C/c1oc2ccc(O)cc2c1[N+](=O)[O-],-,-,-,-,-,-
O=C(Nc1cccc(S(=O)(=O)N2CCOCC2)c1)c1ccc2ccccc2n1,-,.,-,-,-,-
COc1ccc2[nH]c(=O)c(CNc3cccc(C)c3)cc2c1,-,-,-,-,-,50.9
O=C(Nc1ccc(O)cc1)C1CC=CCC1 (stereo not drawn),-,-,-,-,-,56.4
SMILES,Mcl1 Bid PPI,Mcl-1 Bim block,MCL1-BIM inh,GLD-1 RNA inh,Bcl-xL primary,Mcl1-Noxa inh
CCOc1ccc(C(C)=O)cc1N1C(=O)C2C3C=CC(C3)C2C1=O (stereo not drawn),-,-,-,-,-,-
COc1cc(C2C3=C(Nc4nc(N)[nH]c(=O)c42)c2ccccc2C3=O)ccc1O (stereo not drawn),-,.,-,-,-,90
CCOCCCNC(=O)c1c[nH]c2ccc(S(=O)(=O)Nc3cccc(OC)c3)cc2c1=O,55.7,-,-,-,-,-
CN(C(=O)NC1CCCCC1)c1ccccc1,-,51.0,-,-,-,-
CC(=O)Nc1ccc2nc(NC(=O)c3cccs3)sc2c1,-,.,-,-,-,-
O=C(CSc1nnc(COc2ccccc2Cl)o1)NC(=O)NCc1ccco1,-,.,-,-,-,81
CC(=O)c1ccc(S(=O)(=O)Nc2ccc(-c3cn4c(n3)SCC4)cc2)cc1,-,-,-,-,-,64.8
COc1cccc(C(=O)N2CCN(Cc3ccccn3)CC2)c1,.,.,-,-,-,.
CCCc1ccc(/C=C2\C(=O)c3ccccc3C(O)=C2C(=O)OCC)cc1,-,-,-,-,-,88
Cc1cccc(OCCCC(=O)Nc2ccc(N(C)C)cc2)c1,-,-,-,-,-,77
CCOc1ccc(C(C)=O)cc1N1C(=O)C2C3C=CC(O3)C2C1=O (stereo not drawn),-,-,-,-,-,63
Cc1ncoc1C(=O)N1CCCC(N2CCN(c3cccc(C(F)(F)F)c3)CC2)C1 (stereo not drawn),.,.,-,-,-,.
O=C(CC(=O)c1cc(Cl)ccc1O)c1ccccc1,-,-,-,-,-,-
O=C(CSc1nnc(Cc2ccccc2)n1Cc1ccccc1)NCc1ccco1,-,-,-,-,-,-
COc1ccc(-n2c(SCC(=O)NCC3CCCO3)nc3c(c2=O)SC(C)C3)cc1 (stereo not drawn),.,.,-,-,-,.
N[C@@H](Cc1cc(I)c(Oc2cc(I)c(O)c(I)c2)c(I)c1)C(=O)O,.,.,-,-,-,.
Cc1nn(-c2ccc(Br)cc2)c(=O)c2ccccc12,.,.,-,-,31,.
CN1CCN(C(=O)c2cnn3c(C(F)(F)F)cc(-c4cccs4)nc23)CC1,-,-,-,-,-,-
COc1cc(/C=C2/SC(=O)NC2=O)ccc1Oc1ccc([N+](=O)[O-])cc1[N+](=O)[O-],-,.,-,-,-,90
N=c1sccn1CC(=O)NCCc1ccc(Cl)cc1Cl,-,-,-,-,-,51
O=c1cc(O)c2sc(Nc3ccc(Cl)c(F)c3)nc2[nH]1,-,.,-,-,-,51.0
CC(C)(C)NC(=O)CN(Cc1ccc2c(c1)OCO2)C(=O)CNS(=O)(=O)c1ccccc1,.,.,-,-,-,.
CCOc1ccc(CN(C)C(=O)CN2C(=O)NC(c3ccccc3)(c3ccccc3)C2=O)cc1,.,.,-,-,-,.
O=C(c1ccccc1)c1cc(Cl)ccc1N1C(=O)C=CC1=O,51,-,.,.,.,-
COC(=O)[C@]1(Cc2ccccc2)N[C@H](CN(C)C(=O)c2ccc(F)cc2)[C@@H]2C(=O)N(Cc3ccccc3)C(=O)[C@@H]21,.,.,.,-,.,.
CC(C)CCC(CCN1CCCC1)c1ccc2c(c1)OCO2 (stereo not drawn),-,.,-,-,-,75
CCOc1ccc(C(=O)NC(=S)Nc2ccc(N3CCC(C)CC3)cc2)cc1[N+](=O)[O-],54,-,.,.,.,-
N#Cc1c(-c2ccncc2)c2c([nH]c1=S)CCCC2,-,-,-,-,-,-
O=C(N/N=C/c1cc(Cl)ccc1O)c1ccc(Br)cc1,-,-,-,-,-,63.4
O=C(CN(C(=O)c1csnn1)c1ccc(F)c(Cl)c1)NC1CCCC1,.,.,-,-,-,.
